Bioassay records from PubChem BioAssay.
The list is not random: actives were taken first. Their share in the collection is about 5.1%.
NPSR antagonist – neuropeptide S receptor (human) antagonism, cAMP | Q6W5P4 | CHO-NPSR cells, cAMP TR-FRET, antagonist mode | Potency, µM (titrated, usually from 38.3 µM), hits mostly inhibitors | 220,000 compounds, 1% hits | AID 1461; further: nearly all actives have a fitted effect of over 50% in size
PNC inhibitor – inhibitors of perinucleolar compartment assembly | AID 2417 | activity change (PNC), negative = inhibition, % at 10 µM | PC3M PTB-GFP, PNC prevalence imaging, 16 h; stronger effect = lower value | 140,000 compounds, 3.1% hits;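 active means readout at or below -70, meaning at least 70% loss of cells showing the perinucleolar compartment, a nuclear body marking cancer cells; inconclusive means readout between -30 and a set limit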
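Read-out is percentage of cells bearing a perinucleolar compartment, from automated 20x imaging of fixed, Hoechst-stained PC3M PTB-GFP cells. Cells were seeded 4 h, then exposed 16 h to compound (23 nl of library stock) in duplicate plates.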
Tau FP inhib – tau fibrillization inhibition (FP). P10636. Potency, µM (highest dose often 57.7 µM), usual class: inhibitors. K18 P301L tau heparin fibrillization, Alexa594 FP, 6 h. 280,000 compounds, 0.39% hits; further: nearly all actives have a fitted effect of over 55% in size
Target sequence (P10636 561-689 P618L limits assumed): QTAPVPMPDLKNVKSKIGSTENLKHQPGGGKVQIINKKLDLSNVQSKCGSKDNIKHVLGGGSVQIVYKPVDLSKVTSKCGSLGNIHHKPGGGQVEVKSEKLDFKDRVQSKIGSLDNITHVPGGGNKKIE
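Human K18 P301L fragment (15 uM unlabeled plus 0.24 uM Alexa 594-labeled) in 100 mM sodium acetate pH 7 with compound, aggregation induced by 20 uM heparin for 6 hr at 37 C. ThT (30 uM) added for 1 hr, then Alexa 594 FP read.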
Tau fluor cs – counter-screen for tau fibril formation inhibitors. tau K18 P301L Alexa594 fluorescence, heparin fibrillization. Potency, µM (top dose mostly 57.7 µM). 280,000 compounds, 0.93% hits. AID 1463; further: nearly all actives have a fitted effect of over 55% in size
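Human K18 P301L tau (15 uM unlabeled plus 0.24 uM Alexa 594-labeled, final) in 100 mM sodium acetate pH 7 was mixed with compound and 20 uM heparin and incubated 6 hr at 37 C.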
Tau ThT inhib – blocks human tau fibril formation measured by thioflavin T; recombinant tau K18 P301L, heparin-induced fibrillization, ThT fluorescence; 270,000 compounds, 2.1% hits; P10636; AID 1460; Potency, µM (doses to about 57.4 µM), actives largely listed as inhibitors; further: nearly all actives have a fitted effect of over 55% in size
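Fibril formation assay: tau K18 P301L at 15 uM with trace Alexa 594 label, heparin inducer 20 uM, pH 7 sodium acetate buffer, 37 C for 6 hr; endpoint ThT signal.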
JMJD2E inh – inhibitors of human JMJD2E histone demethylase; B2RXH2; Potency, µM (doses to about 57.1 µM), actives largely listed as inhibitors; JMJD2E catalytic domain, FDH-coupled NADH fluorescence (FDH is formaldehyde dehydrogenase); 230,000 compounds, 1.6% hits; AID 2147; active means well fitted inhibition curve with a large enough effect, not every such curve was filed as active; inconclusive means small, poorly fitted or top-dose-only effect, or another doubt; inactive means no such curve, though single readings can be large or run the other way; further: nearly all actives have a fitted effect of over 50% in size
Target sequence (B2RXH2 1-337 limits assumed): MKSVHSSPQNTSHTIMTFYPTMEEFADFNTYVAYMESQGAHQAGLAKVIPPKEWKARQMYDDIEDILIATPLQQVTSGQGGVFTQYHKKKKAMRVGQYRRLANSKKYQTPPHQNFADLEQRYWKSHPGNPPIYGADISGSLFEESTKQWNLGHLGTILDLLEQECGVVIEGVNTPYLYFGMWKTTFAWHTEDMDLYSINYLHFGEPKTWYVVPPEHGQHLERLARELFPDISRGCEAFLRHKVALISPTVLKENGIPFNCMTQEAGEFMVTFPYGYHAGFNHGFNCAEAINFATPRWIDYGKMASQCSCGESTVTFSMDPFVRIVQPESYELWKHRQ
Numbers stand for hits; – = inactive; ? = inconclusive; · = no result given; [ ] = remark or other dose. Unless noted, the call rests on the fitted dose curve; in most records, active means well fitted curve in the direction sought with a large enough effect; inconclusive means small, poorly fitted or top-dose-only effect, or another doubt; inactive means no such curve, though single readings can be large; an effect the other way counts as inactive or inconclusive.

SMILES	NPSR antagonist	PNC inhibitor	Tau FP inhib	Tau fluor cs	Tau ThT inhib	JMJD2E inh
S=C(NC1CCCCC1)N1CCN(c2ncccn2)CC1	–	·	–	–	–	?
CCCOC(=O)c1c(NC(=O)C2c3ccccc3Oc3ccccc32)sc2c1CCCC2	·	·	–	–	–	·
S=c1[nH]nc(-c2ccco2)n1C1CCCCC1	–	-85	–	–	–	–
CC(=O)Oc1cccc(N2C(=O)c3ccccc3C2=O)c1	–	-85.0	–	–	–	–
Cc1cccc(CNC(=O)c2ccc(Cn3c(=O)c4cccn4c4cccnc43)cc2)c1	·	·	–	–	–	·
COc1ccc(C(=O)c2sc(Nc3cccc(OC)c3)c(C(=O)Nc3cccc(C)c3C)c2N)cc1	–	–	–	?	18µM	–
CCOc1c(Cl)cc(C(=O)N(Cc2ccc(N(C)C)cc2)Cc2ccco2)cc1Cl	·	·	–	–	?	·
Cc1ccc(CNC(=O)Cc2ccc(-n3cccc3)cc2)cc1	–	–	–	–	–	–
COc1ccc(NC(=O)N2CCCC2)cc1OC	–	-109	–	–	–	–
O=C1c2ccccc2C(=O)c2c([N+](=O)[O-])ccc(O)c21	–	·	–	–	?	–
CC(C)c1ccc(N2C(=O)CC(Sc3ncn[nH]3)C2=O)cc1 (stereo not given)	–	–	–	–	–	1.6µM
Cc1ccc(O)c(NC(=O)c2ccc(Br)c(S(=O)(=O)N3CCCCC3)c2)c1	·	·	–	12.6µM[quencher]	–	·
COc1cccc(-c2nc(S(=O)(=O)c3ccc(C)cc3)c(N3CCCCC3)o2)c1	·	·	–	–	–	·
CCOC(=O)c1sc2nc3c(SCC(=O)O)cc(C(=O)c4cc(F)ccc4O)cn3c(=O)c2c1C	–	?	–	–	13µM	?
CCC1(C)N([O-])C(C)=C(c2ccccc2)[N+]1=O (stereo not given)	–	-88	–	–	–	–
Oc1ccc(Br)cc1C=Nc1ccc2c3c(cccc13)CC2	–	-98.5	–	–	?	?
COc1cc(NC(=O)c2cc(Cl)ccc2Cl)ccc1NC(=O)c1cc2ccccc2o1	·	·	?	–	–	·
CN(C)c1cncc(C(=O)O)c1	–	·	–	–	–	?
S=C(Nc1ccc2c(c1)OCO2)Nc1ccc2c(c1)OCO2	–	–	?	?	25.1µM	–
Cc1ccc2nc(N/N=C\c3ccc([N+](=O)[O-])o3)nc(-c3ccccc3)c2c1	?	–	–	10µM[quencher]	3.16µM	–
O=C(CNC(=O)c1ccco1)OCc1ccc(Cl)cc1	–	-80.9	–	–	–	–
CCCc1ccc(C2Sc3ccccc3NC3=C2C(=O)c2ccccc23)cc1 (stereo not given)	·	·	?	3.2µM[quencher]	?	·
Cn1ncc(Cl)c1C(=O)Nc1ccc(Cl)cn1	–	-100	–	–	–	–
O=C(Nc1ccccc1C(=O)NCc1ccco1)c1ccco1	–	–	–	–	–	–
Brc1cc(Br)c2ncnc(N3CCCCC3)c2c1	7.94µM	–	–	–	?	–
SMILES	NPSR antagonist	PNC inhibitor	Tau FP inhib	Tau fluor cs	Tau ThT inhib	JMJD2E inh
Cc1cc(O)c(C(c2cccc(Cl)c2)N2CCN(c3ccccc3)CC2)c(=O)n1Cc1ccco1 (stereo not given)	·	·	–	–	?	·
COc1cccc(NC(=S)N(CCc2c(C)[nH]c3ccc(C)cc23)Cc2cccs2)c1	–	–	–	–	–	–
Cn1c(=O)c2c(SCc3c(F)cccc3Cl)nc(CC(C)(C)C)nc2n(C)c1=O	10µM	–	–	–	–	–
COc1ccc(CNCc2c(C(=O)O)n(Cc3ccc(F)cc3)c3cc(C)ccc23)cc1OC	·	·	–	–	–	·
CC(=O)OCCNc1cc(Sc2nc3ccccc3[nH]2)c2nonc2c1[N+](=O)[O-]	?	–	–	–	–	–
C[C@@H](C(=O)N[C@@H](Cc1ccccc1)C(=O)O)n1nnc2ccccc2c1=O	–	·	–	–	–	–
C/C(=N\NC(=O)c1ccc(C)cc1C)c1ccc2c(c1)Nc1ccccc1S2	–	–	?	17.8µM[quencher]	14.1µM	–
O=C1/C(=C/c2ccncc2)CCc2ccccc21	–	·	–	–	·	–
O=c1c(Cc2ccccc2)c(O)c2cccc3c4c(n1c23)CCCC4	–	·	–	?	·	?
CCOC(=O)c1c(/N=C/c2cccc([N+](=O)[O-])c2O)sc2c1CCC2	–	·	–	–	16µM	–
CCOC(=O)c1[nH]c(C)c(C(=O)Nc2cc(OC)ccc2OC)c1C	–	-107	–	–	–	–
COc1ccc(C(=O)Nc2ccc(N3CCN(C(=O)c4ccccc4)CC3)cc2)cc1[N+](=O)[O-]	–	·	–	?	15.8µM	–
Cc1cc(Cl)ccc1NC(=O)Cn1nc(C)c2c(C)n(-c3ccccc3)nc2c1=O	·	·	–	–	–	·
N#Cc1c(-c2ccc(Br)cc2)cc(-c2cccnc2)nc1N	–	–	–	–	–	?
CCOC(=S)N/C(=N\S(=O)(=O)c1ccccc1)c1ccccc1	–	-100	–	–	–	–
COc1ccc(C(CC(=O)NCc2ccc(Cl)cc2)N2Cc3ccccc3C2=O)cc1OC (stereo not given)	·	·	–	–	–	·
O=C(O)c1cc(O)c2c(c1)C(=O)c1cc(O)cc(O)c1C2=O	–	·	–	?	7.1µM	–
CCOC(=O)c1ccc(N2NC(=O)/C(=C/c3ccc(OC(=O)c4ccco4)c(OC)c3)C2=O)cc1	?	?	–	?	22µM	–
COc1ccc(C(=O)c2sc(Nc3ccccc3)c(C(=O)Nc3ccc(OC)c(OC)c3)c2N)cc1	–	–	?	16µM[quencher]	16µM	–
Clc1ccc(-n2ncc3c(N4CCCCCC4)ncnc32)cc1	–	–	–	–	?	–
CN(C)S(=O)(=O)c1ccc(C(=O)NCCSc2c(-c3ccc(Br)cc3)[nH]c3ccccc23)cc1	·	·	?	4.5µM[quencher]	–	·
CCN1CCN(c2cc(C)c3cc(NC(=O)c4cc(OC)c(OC)c(OC)c4)ccc3n2)CC1	·	·	–	?	?	·
COc1ccc(/C=C/C(=O)OCC(=O)Nc2ccc(Cl)c(S(=O)(=O)N(C)C)c2)cc1OC	–	-110	?	?	–	–
COCCn1c(SCC(=O)N2CCCCC2)nc2cccnc21	?	-82.9	–	–	–	–
O=C(CSc1nc2c([nH]c3ccccc32)c(=O)n1-c1cccc(Cl)c1)NCc1ccccc1	·	·	–	–	–	·
Cc1cccc(OCC(=O)Nc2ccc3nc(Nc4cccc(Cl)c4)cc(C)c3c2)c1	·	·	–	?	?	·
Cc1ccccc1C(=O)Oc1cc(-c2ccc3c(c2)OCO3)cc(=O)c2c(C)oc(C)c12	·	·	–	–	?	·
